GSH fluor – compound fluoresces at 488/530 nm on GSH beads | fluorescence (KMESF) at 10 µM | GSH beads flow cytometry, compound fluorescence 488/530 nm; stronger effect = higher value | AID 1776 | hit rate 0.25% among 190,000; in the data active = fluorescence above about 89;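 note: glutathione beads carrying GST-tagged Bcl family fusion proteins plus one bare bead set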
RGS7-Gao reg – regulators of human RGS7-Galphao interaction; hit rate 0.35% among 220,000; binding response (% of control), % at 10 µM; Multiplexed bead flow cytometry, RGS7-Galphao binding; actives lie on both sides; P09471; in the data active = binding response below about 49% or above about 150%; inconclusive = no clear call, values can overlap the other calls; inactive = in between;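 note: fluorescent Galphao held in activated GDP-AlF4 state binding bead-coupled RGS7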
Target sequence (P09471 whole entry, looked up): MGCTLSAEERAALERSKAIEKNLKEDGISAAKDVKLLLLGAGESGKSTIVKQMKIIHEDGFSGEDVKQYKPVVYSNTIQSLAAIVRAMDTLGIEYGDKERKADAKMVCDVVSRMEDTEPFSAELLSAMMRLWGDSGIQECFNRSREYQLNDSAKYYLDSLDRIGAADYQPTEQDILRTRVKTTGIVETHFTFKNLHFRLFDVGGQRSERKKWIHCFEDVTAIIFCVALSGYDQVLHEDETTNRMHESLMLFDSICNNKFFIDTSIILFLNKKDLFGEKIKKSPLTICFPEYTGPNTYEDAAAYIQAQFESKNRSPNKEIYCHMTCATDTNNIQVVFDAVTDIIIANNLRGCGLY
RGS4-Gao reg – modulates binding of RGS4 to human Galphao. P09471. Multiplexed bead flow cytometry; actives lie on both sides. binding response (% of control), % at 10 µM. hit rate 0.33% among 220,000. AID 1415; in the data active = binding response below about 49% or above about 150%; inactive = in between;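 note: fluorescent Galphao activated with aluminum fluoride binding bead-coupled RGS4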
RGS16-Gao – RGS16-Galphao interaction regulator (human); binding response (% of control), % at 10 µM; bead-based flow cytometry RGS16-Galphao binding, fluorescence; actives lie on both sides; AID 1441; hit rate 0.38% among 220,000; O15492+P09471; call rule not given here;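 note: Galphao activated by GDP with aluminum fluoride before binding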
Avidin fluor – avidin bead compound fluorescence profile | fluorescence (KMESF) at 10 µM | Avidin beads, compound fluorescence 488/530 nm, flow cytometry; stronger effect = higher value | AID 1775 | hit rate 0.38% among 220,000; in the data active = fluorescence above about 47
RGS8-Gao – human RGS8-Galphao interaction regulation; AID 1423; multiplexed bead flow cytometry, RGS8-Galphao binding; actives lie on both sides; P09471; response (percent of control binding), % at 10 µM; hit rate 0.34% among 220,000; in the data active = response below about 60% or above about 140%; inactive = in between;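 note: Galphao activated as the GDP aluminium fluoride complex binding bead-coupled RGS8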
Each line names hits and unclear results; the compound was inactive in the other large screens. Most compounds without a hit are left out; they make up all but 1.2% or so of the library.

O=C(Nc1ccc(S(=O)(=O)N2CCCC2)cc1)N1c2ccccc2Sc2ccccc21	Avidin fluor 77
Cc1sc2nc3c4ccccc4c(NCc4ccco4)nn3c(=O)c2c1C	Avidin fluor 65
CCOC(=O)C(C)n1cnc2c(nnn2Cc2ccc(C)cc2)c1=O (configuration not stated)	Avidin fluor 49
CCOc1ncccc1C(=O)NCc1ccccc1Cl	none
Cc1ccc2c(CSc3nnc(C4CC4)n3N)cc(=O)oc2c1	GSH fluor 262
CCCC(C(=O)NC(C)(C)C)N(C(=O)c1snc(C(N)=O)c1N)c1ccc2c(c1)OCCO2 (configuration not stated)	Avidin fluor 47
Cc1cccc(C(=O)NC(NCc2ccco2)C(Cl)(Cl)Cl)c1 (configuration not stated)	RGS7-Gao reg 44.1, RGS4-Gao reg 48.8, RGS8-Gao 56.9
CCCCC1C(C#N)=C(C)NC2=C1C(=O)CC(C)(C)C2 (configuration not stated)	GSH fluor 253
CCOC(=S)NC(=O)c1sc2ccccc2c1Cl	none
O=C(OCc1ccc(Cl)c(Cl)c1)c1cnccn1	GSH fluor 270
COc1ccccc1-c1cc(C(=O)NCc2ccc(F)cc2)no1	none
CC1=[N+](C)c2c(ccc3cccnc23)C1(C)C	none
Cc1ccc(C(=O)NC2c3ccccc3-c3ccccc32)cc1	Avidin fluor 60
COc1ccc(C(=O)c2cc([N+](=O)[O-])ccc2N2CCOCC2)cc1	none
CC(C)NC(=O)NC(=O)COC(=O)C1(C)CC1(Cl)Cl (configuration not stated)	RGS7-Gao reg inconclusive
Cc1occc1C(=O)NN=C1C2CC3CC(C2)CC1C3	GSH fluor 105
NC(=O)COn1c(SCC(N)=O)nc2ccccc2c1=O	RGS7-Gao reg inconclusive (no result: GSH fluor)
NS(=O)(=O)c1ccc(NS(=O)(=O)c2ccc(NC(=O)c3ccc(-c4ccccc4)cc3)cc2)cc1	Avidin fluor 373
Cn1cc(C(=O)c2ccc(Cl)cc2Cl)cc1C(=O)N/N=C(\N)COc1cccc(C(F)(F)F)c1	none
CCc1nnc(NC(=O)C2CCCN2C(=O)NC2CCCCC2)s1 (configuration not stated)	GSH fluor 262
Cn1c(SCC(N)=O)nnc1-c1ccccc1	none
COCCNc1ccnc2c(Cl)cccc12	none
O=C(/C=C/c1ccco1)NCc1ccc(F)cc1	none
COc1ccc(C2SCC(=O)N2c2c(C)n(C)n(-c3ccccc3)c2=O)cc1 (configuration not stated)	none
CCc1n[nH]c(=S)n1/N=C/c1cc(OC)cc([N+](=O)[O-])c1O	RGS7-Gao reg inconclusive
O=C(COC(=O)c1cccc(S(=O)(=O)N2CCc3ccccc3C2)c1)NCc1ccco1	GSH fluor 256
COCCN1C(=O)c2ccccc2C(C(=O)NCc2ccco2)C1c1c[nH]c2ccccc12 (configuration not stated)	Avidin fluor 47
C=CCn1c2ccccc2c2nnc(SCC(=O)NC(C(=O)OC)C(C)C)nc21 (configuration not stated)	Avidin fluor 119
CC(C)NC(=O)CSCc1c(F)cccc1Cl	GSH fluor 121
COc1ccc(-c2nnn(Cc3nn[nH]n3)n2)cc1OC	GSH fluor 280
CC(=O)Nc1ccc(N2CCN(C(=O)c3cccs3)CC2)cc1	Avidin fluor 99
Cc1ccnc(NS(=O)(=O)c2ccc3c(c2)CCO3)c1	RGS7-Gao reg inconclusive (no result: GSH fluor)
Cc1nnsc1Sc1ccccc1	none
CC(=O)N1CCn2c3ccc(C)cc3c3cccc1c32	none
CCOc1ccccc1N1CC(C(=O)Nc2cccc(S(=O)(=O)N3CCCCC3)c2)CC1=O (configuration not stated)	RGS7-Gao reg inconclusive, Avidin fluor 54
CN(C(=O)COC(=O)/C=C/c1ccc(S(=O)(=O)N2CCc3ccccc32)cc1)C1CCS(=O)(=O)C1 (configuration not stated)	none
CN(Cc1cc(=O)[nH]c2ccccc12)C(=O)c1ccccc1	GSH fluor 271
CC(C)C(NS(=O)(=O)c1cccc2nsnc12)C(=O)Nc1nc2ccc(Cl)cc2s1 (configuration not stated)	none
CC1=C(C#N)C(=O)NC(=O)/C1=C/c1ccc(-c2ccc(S(N)(=O)=O)cc2)o1	RGS7-Gao reg inconclusive
CCC(CO)NCc1ccc(OC2CCCC2)cc1 (configuration not stated)	GSH fluor 140
Cc1nc(NCc2ccco2)c2c(C)c(C)sc2n1	none

Source: PubChem BioAssay
